PubChem BioAssay (NCI)
About 83,000 compounds went through this panel and 20% of them were active in at least one assay; those are over-represented in the sample as a whole.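 Assay: single dose, 48 h. Readout: percent growth (0 = no net growth; negative = cell death). Active: <10.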 A number with no mark means an inactive call. Activity calls are given as the source filed them.

Legend:
Test in all cases: NCI-60 one-dose screen, 48 h (100 = growth as untreated, 0 = no growth, -100 = all killed)
Settings in all cases: 10 µM unless noted
SR leukemia = tested on: SR leukemia
RPMI-8226 leukemia = tested on: RPMI-8226 leukemia
OVCAR-8 ovarian = tested on: OVCAR-8 ovarian
OVCAR-5 ovarian = tested on: OVCAR-5 ovarian
OVCAR-4 ovarian = tested on: OVCAR-4 ovarian
SK-OV-3 ovarian = tested on: SK-OV-3 ovarian
IGROV1 ovarian = tested on: IGROV1 ovarian
OVCAR-3 ovarian = tested on: OVCAR-3 ovarian
HS 578T breast = tested on: HS 578T breast
NCI/ADR-RES ovarian = tested on: NCI/ADR-RES ovarian

SMILES	growth (SR leukemia)	growth (RPMI-8226 leukemia)	growth (OVCAR-8 ovarian)	growth (OVCAR-5 ovarian)	growth (OVCAR-4 ovarian)	growth (SK-OV-3 ovarian)	growth (IGROV1 ovarian)	growth (OVCAR-3 ovarian)	growth (HS 578T breast)	growth (NCI/ADR-RES ovarian)
O=C(/C=C\c1ccccc1Cl)c1ccccc1	67.6%	66%	104%	89.8%	89.8%	107%	111%	99.5%	111%	101%
Nc1cc(N)c2nc(NCCc3ccc(Cl)c(Cl)c3)cnc2c1	-69.7% (active)	-48.9% (active)	32.6%	31%	-96.7% (active)	88.8%	21.3%	-43.4% (active)	62.1%	89.6%
COc1cc2ncnc(-n3ncc4cc(NC(=O)Nc5ccc(Cl)c(Cl)c5)ccc43)c2cc1OC	9.64% (active)	-0.257% (active)	2.71% (active)	-33.1% (active)	-32.3% (active)	-24.9% (active)	-58.3% (active)	-65.5% (active)	-5% (active)	-30.7% (active)
CC1=C(C)C(=O)C(C(C)C2=C(C)C(=O)C(C)=C(C)C2=O)=C(C)C1=O	56%	50.5%	99.1%	44%	104%	98.1%	2.57% (active)	150%	77.9%	91.9%
O=C1C(=O)c2ccccc2C(O)=C1CCCc1ccc(Oc2ccccc2)cc1	94.5%	22.3%	72.7%	110%	59.6%	74.7%	34.7%	49.4%	95.7%	91.6%
COc1cc(/C=C/C(=O)/C=C(/C=C/c2ccc(OC(C)=O)c(OC)c2)OB(F)F)ccc1OC(C)=O	-2.62% (active)	14.3%	20%	104%	69.6%	94.8%	65.5%	18.9%	76.2%	43.6%
CC(=O)c1cc(Nc2cc(C)nc(N)n2)cc(C(C)=O)c1	35.8%	100%	98.8%	91.6%	108%	116%	91.7%	112%	94.6%	94%
O=C(CCl)c1ccc2c(c1)CCCC2	7.36% (active)	84.6%	95.6%	107%	107%	110%	89.2%	114%	94.7%	108%
CCCCCCC(C(=O)OCC)(C(=O)OCC)C1CCCCCC1	101%	113%	107%	102%	101%	95.7%	102%	117%	105%	106%
O=C1C(=O)c2ccccc2C(O)=C1CCCc1ccc(C2CCCC2)cc1	-49.3% (active)	7.4% (active)	31.7%	24.9%	23.4%	55%	50.8%	39.3%	31.7%	37.6%
COc1ccc(Cn2cc3c(c2-c2ccccc2)CCc2cnoc2-3)cc1OC	18.4%	22.6%	38.9%	75.6%	41.5%	8.39% (active)	37.7%	13.8%	5.72% (active)	6.32% (active)
N=C(c1ccccc1)N(Cc1ccccc1)Cc1ccccc1	64.8%	94.4%	97.9%	86.3%	84.9%	98.1%	67%	110%	113%	99.8%
CCCCCCC(=O)C(C)C	90.7%	105%	99.1%	110%	110%	110%	102%	107%	105%	103%
C=CCC(CCC(CC=C)C(=O)OCC)C(=O)OCC (stereo not given)	86.7%	101%	95.2%	106%	102%	107%	102%	115%	107%	109%
O=C(/C=C/c1c[nH]c2ccccc12)c1cc2ccccc2o1	41.1%	60.1%	99.3%	101%	101%	103%	88.2%	93.3%	100%	99.9%
CCN(CCO)CCNc1ccc(C)c2sc3cc(OC)ccc3c(=O)c12	-3.46% (active)	65.3%	62.7%	82.7%	84.7%	88.7%	66.5%	90.6%	84.2%	64.1%
CCCCCCCCCCCCCCCCNC(=O)Nc1ccc(C)c(NC(=O)NCCCCCCCCCCCCCCCC)c1	104%	99.2%	105%	109%	108%	105%	107%	109%	95.1%	112%
CC(=O)OC1/C=C\CC/C=C\C1 (stereo not given)	104%	101%	98.8%	97.4%	107%	105%	110%	115%	101%	122%
O=C(/C=C1\C(=O)N(Cc2ccccc2)c2ccccc21)c1ccc(OCCN2CCCCC2)cc1	-21.6% (active)	-33.9% (active)	7.86% (active)	39.8%	-22.3% (active)	99.7%	6.02% (active)	-37% (active)	77.7%	65.7%
N/C(=N\O)c1ccncc1	108%	110%	102%	102%	103%	106%	105%	105%	110%	102%
CCOC(=O)CCCCCCCCC(=O)OCC	106%	108%	106%	112%	111%	106%	105%	106%	110%	101%
Cc1nc(NC(=O)NC2CCCCC2)sc1C(=O)NN	131%	112%	102%	102%	109%	116%	72.2%	99.5%	105%	118%
COc1cc(-c2c3c(cn2CCN2CCCCC2)-c2oncc2CC3)cc(OC)c1OC	92.5%	108%	101%	85.3%	100%	93.7%	104%	113%	99.3%	97.3%
C=C[C@]1(C)C=C2C(=O)[C@@]3(O)OC[C@@]4(CCCC(C)(C)C43O)C2(O)C(O)C1 (stereo not given in full)	-14.4% (active)	15.2%	58.3%	120%	24.4%	104%	107%	16.3%	90.3%	60.9%
CC(C)(C)C(=O)OCOP(=O)(OCOC(=O)C(C)(C)C)C1CC(O)N(O)C1=O (stereo not given)	8.3% (active)	9.24% (active)	13.7%	73.8%	74.4%	52.5%	3.72% (active)	53.6%	-4.97% (active)	44.6%
O=c1[nH]c(=S)[nH]c(O)c1/C=C1\C=Nc2ccccc21	5.51% (active)	72.2%	48.6%	96%	91.9%	104%	40.3%	33.3%	71.7%	87.9%
BrCCCOc1ccc(Oc2ccc(OCCCBr)cc2)cc1	93.8%	98%	94.6%	122%	99%	123%	97.7%	123%	92.8%	110%
C#CCCCCCCC[C@@H]1OC(=O)[C@H]([C@@H](C)CC)NC(=O)[C@@H]([C@@H](C)CC)NC(=O)CC(=O)[C@@H]1C	91.2%	93.8%	99.8%	88%	99.3%	102%	89.1%	103%	84.6%	99.2%
